Measured values: PubChem BioAssay (NCI)
Compounds without any hit were thinned out: in the full panel of roughly 83,000, 20% have a hit.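 Testing used 96-well plates and a 48-hour single-concentration exposure. Example: -40 means 40% of the starting cells died.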 Unmarked numbers belong to inactive results. Calls of active or inactive are those of the source. Rule for the calls: active = growth percent below 10; inactive = the rest.

These molecules were tested on HCT-116 colon (assay: NCI-60 one-dose screen, 48 h (100 = growth as untreated, 0 = no growth, -100 = all killed)). Settings: 10 µM unless noted.
In the case of `O=C(O)CSc1ccc(NCc2oc(CO)cc(=O)c2O)cc1`, the growth is reported as 95.2%. `CS(=O)(=O)c1ccc(C(=O)Nc2ccc(Cl)c(-c3ccccn3)c2)c(Cl)c1` was tested, and the growth was 11.7%. For `CCN1C(=O)N(CC)C2C1N=C(SC)N2/N=C/C=C/c1ccccc1OC` (stereo unspecified), the growth was 6.51% (active). `O=C(c1ccccc1)C(CCc1ccccn1)CCc1ccccn1` showed a growth of 94%. With `CCN1C(=O)N(CC)C2C1NC(=O)N2/N=C/C=C/c1ccccc1` (stereo unspecified) the growth was 19.6%. With `O=[N+]([O-])c1ccc(N/N=C/c2ccccc2O)nc1` the growth was 22.3%. `C#CCNc1nc(NCCNC(=O)CCl)nc(N(C)CCCCc2ccccc2)n1` was tested, and the growth was 79.1%. Work on `O=S1(=O)NCCCN1CCNc1nccc(-c2c(-c3cccc(O)c3)nc3sccn23)n1` yielded a growth of 31%. `OC(CCCCCCCCC(O)CN1CCc2ccccc2C1)CN1CCc2ccccc2C1` (stereo unspecified) gave a growth of 98%. With `CCCCCCCCCCCCNC(=O)N[C@H](C(=O)N[C@H]1/C=C/CCNC(=O)/C=C/[C@H](C)NC1=O)C(C)C` the growth was -85.2% (active). In the case of `O=C(CCl)N1c2ccccc2Oc2ccc3ccccc3c21`, the growth is reported as -98.8% (active). `COc1cc(CN2CCC(N3CCCC3=O)c3ccccc32)cc(OC)c1OC` (stereo unspecified) showed a growth of 68.8%. `CCCCc1nc(Cl)c(C2CC(c3ccc(S(N)(=O)=O)cc3)=NN2c2cc(Cl)cc(Cl)c2)[nH]1` (stereo unspecified) was tested, and the growth was 14.7%. `O=C1NN(C(=O)c2ccccc2)C(c2ccc(Cl)c(Cl)c2)=C/C1=C\c1ccccc1[N+](=O)[O-]` was tested, and the growth was 5.02% [6.75 µM] (active). With `O=C(NNC(=O)c1cccc(Cl)c1)c1ccccc1` the growth was 107%. With `Cc1c(C(N)=O)sc2ncn(CC(=O)NN=C3CCCCC3)c(=O)c12` the growth was 95.1%. `Clc1cc(Cl)cc(-c2cnc3nonc3n2)c1` was tested, and the growth was 72.9%. `CCOC(=O)Cn1c(-c2nonc2NC(=O)c2ccccc2F)nc2ccccc21` was tested, and the growth was 22.9%. In the case of `COc1ccc(C(=O)O)cc1.[Ag]`, the growth is reported as 94.5%. `C=CCOC(=O)C1=C(C)NC2=C(C(=O)CCC2)C1c1ccc(F)cc1` (stereo unspecified) was tested, and the growth was 92.3%. With `COc1cc(CN(c2ccc(C)cc2)C2OC(=O)c3ccccc32)cc(OC)c1OC` (stereo unspecified) the growth was 6.74% (active). `CC1(C)OC2OC3C(CN)OC(c4ccccc4)OC3C2O1` (stereo unspecified) gave a growth of 101%. `O=S(=O)(Cc1ccc(Cl)cc1Cl)c1ccc(Cl)cc1` was tested, and the growth was 26.9%. In the case of `COC(=O)OC1C(O[C@H]2C[C@H]3[C@@H]4CC=C5C[C@@H](O)CC[C@]5(C)[C@H]4CC[C@]3(C)[C@H]2[C@H](C)C(=O)CCC(C)C)OCC(O)C1OC1OCC(O)C(O)C1OC(=O)c1ccc(OC)cc1` (stereo partly specified), the growth is reported as 5.29% (active). In the case of `CC(C)c1ccc2c(c1)CCC1C2CCCC1(C)NCc1ccccc1` (stereo unspecified), the growth is reported as 60.3%. Work on `CC(=O)C1CCC2C3CC(C)=C4CC(O)CCC4(C)C3CCC12C` (stereo unspecified) yielded a growth of 90.7%. With `CC(CN1CCN(CC(C)Nc2ccnc3cc(Cl)ccc23)CC1)Nc1ccnc2cc(Cl)ccc12` (stereo unspecified) the growth was -83.2% (active). `C=CCOC(=O)C1=C(C)NC2=C(C(=O)CC(C)(C)C2)C1c1ccc(OC)cc1` (stereo unspecified) gave a growth of 88.8%. `CCCCCCCC/C=C/CCCCCCCC1=NC(C)(C)CN1c1ccccc1` showed a growth of 62.8%. For `COc1ccc2c(c1)N(Cc1ccc(Cl)cc1)CCC2N1CCCC1=O` (stereo unspecified), the growth was 55.1%.

What follows are molecules tested on HCC-2998 colon in the same assay as above. Settings: 10 µM unless noted.
`O=C(O)CSc1ccc(NCc2oc(CO)cc(=O)c2O)cc1` gave a growth of 99.9%. `O=C(c1ccccc1)C1OC1C(=O)c1ccccc1` (stereo unspecified) showed a growth of 69.8%. In the case of `CS(=O)(=O)c1ccc(C(=O)Nc2ccc(Cl)c(-c3ccccn3)c2)c(Cl)c1`, the growth is reported as 5.78% (active). Work on `COc1ccccc1/C=N\Nc1ccc([N+](=O)[O-])cn1` yielded a growth of 100%. For `CCN1C(=O)N(CC)C2C1N=C(SC)N2/N=C/C=C/c1ccccc1OC` (stereo unspecified), the growth was 10.5%. `C=C[C@H]1CCC/C=C/[C@@H]2C[C@H](O)C[C@H]2[C@H](O)/C=C/C(=O)O1` was tested, and the growth was -62.4% (active). For `O=[N+]([O-])c1ccc(N/N=C/c2ccccc2O)nc1`, the growth was 14.7%. For `C#CCNc1nc(NCCNC(=O)CCl)nc(N(C)CCCCc2ccccc2)n1`, the growth was 108%. In the case of `O=S1(=O)NCCCN1CCNc1nccc(-c2c(-c3cccc(O)c3)nc3sccn23)n1`, the growth is reported as 108%. In the case of `CCCCCCCCCCCCNC(=O)N[C@H](C(=O)N[C@H]1/C=C/CCNC(=O)/C=C/[C@H](C)NC1=O)C(C)C`, the growth is reported as -95.8% (active). In the case of `COc1ccccc1-[n+]1cc(-c2ccc(-c3ccccc3)cc2)n2c1CCCCC2`, the growth is reported as 21.5%. In the case of `C=C(c1ccc(C(=O)NCCCn2ccnc2)cc1)c1cc2c(cc1C)C(C)(C)CCC2(C)C`, the growth is reported as 26.8%. For `COc1cc(CN2CCC(N3CCCC3=O)c3ccccc32)cc(OC)c1OC` (stereo unspecified), the growth was 93.2%. With `CC(=O)Nc1ccc(/C=N/N2CCCCCC2)cc1` the growth was 109%. `CCCCc1nc(Cl)c(C2CC(c3ccc(S(N)(=O)=O)cc3)=NN2c2cc(Cl)cc(Cl)c2)[nH]1` (stereo unspecified) gave a growth of 29.4%. For `O=C1NN(C(=O)c2ccccc2)C(c2ccc(Cl)c(Cl)c2)=C/C1=C\c1ccccc1[N+](=O)[O-]`, the growth was -20.5% [6.75 µM] (active). In the case of `O=C(NNC(=O)c1cccc(Cl)c1)c1ccccc1`, the growth is reported as 105%. In the case of `Cc1c(C(N)=O)sc2ncn(CC(=O)NN=C3CCCCC3)c(=O)c12`, the growth is reported as 106%. For `CCOC(=O)Cn1c(-c2nonc2NC(=O)c2ccccc2F)nc2ccccc21`, the growth was 33.3%. With `COc1ccc(C(=O)O)cc1.[Ag]` the growth was 104%. Work on `COc1cccc(C2C(C#N)=C(N)Oc3cc4c(cc32)OCO4)c1` (stereo unspecified) yielded a growth of 21.8%. With `C=CCOC(=O)C1=C(C)NC2=C(C(=O)CCC2)C1c1ccc(F)cc1` (stereo unspecified) the growth was 104%. With `COc1cc(CN(c2ccc(C)cc2)C2OC(=O)c3ccccc32)cc(OC)c1OC` (stereo unspecified) the growth was 4.25% (active). Work on `CN1C(=O)C(C(=O)/C=C/c2ccccc2C(=O)O)C(=O)N(C)C1=O` yielded a growth of 116%. With `CC1(C)OC2OC3C(CN)OC(c4ccccc4)OC3C2O1` (stereo unspecified) the growth was 94.9%. `O=S(=O)(Cc1ccc(Cl)cc1Cl)c1ccc(Cl)cc1` was tested, and the growth was 31.7%. For `COC(=O)OC1C(O[C@H]2C[C@H]3[C@@H]4CC=C5C[C@@H](O)CC[C@]5(C)[C@H]4CC[C@]3(C)[C@H]2[C@H](C)C(=O)CCC(C)C)OCC(O)C1OC1OCC(O)C(O)C1OC(=O)c1ccc(OC)cc1` (stereo partly specified), the growth was 53.7%. For `CC(C)c1ccc2c(c1)CCC1C2CCCC1(C)NCc1ccccc1` (stereo unspecified), the growth was -91.3% (active). In the case of `CC(=O)C1CCC2C3CC(C)=C4CC(O)CCC4(C)C3CCC12C` (stereo unspecified), the growth is reported as 98.8%. `C=CCOC(=O)C1=C(C)NC2=C(C(=O)CC(C)(C)C2)C1c1ccc(OC)cc1` (stereo unspecified) was tested, and the growth was 116%. `COc1ccc2c(c1)N(Cc1ccc(Cl)cc1)CCC2N1CCCC1=O` (stereo unspecified) was tested, and the growth was 49.7%.
